Screens: PubChem BioAssay, DiRusso Lab, Biochemistry Department, University of Nebraska
This excerpt belongs to a sample that is enriched for hits.
Algae TAG accum – inducers of TAG accumulation in Chlamydomonas, primary screen, qHTS, Chlamydomonas reinhardtii; Nile Red fluorescence, 72 h; calls only at 10 µM (by protocol); 0.84% of 44,000 active; call rule not given here;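 also: hits raise Nile Red signal meaning more stored TAG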
Numbers without * were called inactive; i = inactive; + = active, no number.

SMILES	Algae TAG accum
CCN(CC)c1ccc(CN2CCN(C)CC2)cc1	i
COc1ccc(OCCCN2CCCCC2)cc1	+
O=[N+]([O-])c1ccc(CNC2CCCc3ccccc32)cc1 (stereo not given)	i
COc1cc(CN2CCN(C3CCN(Cc4ccccc4)CC3)CC2)cc(OC)c1O	i
COc1ccc(CNC2CCCC2)cc1OC	i
COc1ccccc1N1CCN(C2CCN(C3CCC(c4ccccc4)CC3)CC2)CC1 (stereo not given)	i
C/C=C(\C)CN(C)CCN(C)C	i
Cc1ccc(NC(=O)c2cccc(S(=O)(=O)N3CCCCCC3)c2)c(C)c1	i
CCOC(=O)N1CCN(CC(O)COc2ccc(C34CC5CC(CC(C5)C3)C4)cc2)CC1 (stereo not given)	i
O=C(c1ccc(Cl)cc1[N+](=O)[O-])N1CCN(c2ccccc2)CC1	i
COCCNS(=O)(=O)c1cc(Cl)ccc1OC	+
COc1cc(C(=O)N2CCN(Cc3ccc(OC)c(OC)c3OC)CC2)cc(OC)c1OC	i
CCCCNC(=O)CN1CCN(c2nc3ccc([N+](=O)[O-])cc3s2)CC1	i
O=[N+]([O-])c1ccccc1S(=O)(=O)N1CCN(CC2CC3C=CC2C3)CC1 (stereo not given)	i
Clc1cccc(N2CCN(Cc3ccsc3)CC2)c1	+
Clc1ccccc1-c1nnc(-c2ccccc2)o1	+
Brc1cccc(OCCCCN2CCCC2)c1	i
CC1(C)CC(NC(=O)CC(c2ccccc2)c2ccccc2)CC(C)(C)N1	i
CC(C(=O)Nc1ccc(Br)cc1)n1cnc2ccccc2c1=O (stereo not given)	i
c1ccc(CN2CCC(N3CCN(C4CCCC4)CC3)CC2)cc1	i
COc1cccc(N2CCN(C3CCC(C)C3)CC2)c1 (stereo not given)	i
COc1ccc(OCCCC(=O)NC2CCCCC2)cc1	i
O=Cc1c(Sc2ccc(Cl)cc2)nc2ccccn2c1=O	i
CN(C)Cc1cc(Cl)ccc1O	i
CC(C)C(NS(=O)(=O)c1cccs1)C(C)C	+
SMILES	Algae TAG accum
CCOC(=O)N1CCN(C/C(C)=C/c2ccccc2)CC1	i
O=C(Nc1ccc(Cc2ccncc2)cc1)c1cc(Br)ccc1Cl	+
Cc1ccc(OCCCCN2CCCC2)c([N+](=O)[O-])c1	i
CCCC(=O)Nc1ccc(NC(=O)c2ccc(C)c([N+](=O)[O-])c2)cc1	i
Cc1ccccc1CN1CCCC(C(=O)N2CCCC2)C1 (stereo not given)	i
COc1cc(OC)cc(C(=O)N2CCN(C(=O)C(c3ccccc3)c3ccccc3)CC2)c1	i
O=C(CSc1ccc(C(=O)N2CCOCC2)cc1[N+](=O)[O-])Nc1ccccc1	i
COc1cc([N+](=O)[O-])ccc1NC(=O)CC(C)c1ccccc1 (stereo not given)	i
O=S(=O)(c1ccc(F)cc1)N1CCN(C2CCCC2)CC1	i
Cc1ccc(C)c(N2CCN(Cc3ccc(C)s3)CC2)c1	i
CCN(Cc1ccccc1)Cc1ccccn1	i
Clc1ccc(CN2CCCCCC2)cc1	+
CCCCOc1ccc(CN2CCc3cc(OC)c(OC)cc3C2)cc1	i
CSc1ccc(CN2CCOCC2)cc1	i
O=C(Nc1ccccc1C(=O)Nc1ccc(O)cc1)c1ccccc1	i
COc1ccc(-c2ncnn2-c2sc3c(c2C#N)CCCC3)cc1OC	i
COc1cc(NC(=O)C(Cl)Cl)c(OC)cc1Cl	+
Cc1ccc2c(c1)NC(c1ccco1)C1=C(CC(C)(C)CC1=O)N2 (stereo not given)	i
Cc1ccc(C(=O)Nc2ccc(C)c(C)c2)cc1	i
[O-][n+]1c2ccc3nonc3c2nn1-c1cc(Cl)cc(Cl)c1	i
C/C=C(\C)CN1CCN(C/C=C/c2ccccc2)CC1	+
O=C(Nc1ccc(F)cc1)c1cccc(Cl)c1Cl	i
CCOc1ccccc1C(=O)NCCNC(=O)c1ccccc1OCC	i
COc1cccc(CN2CCN(Cc3ccc(F)cc3)CC2)c1OC	+
COc1ccc(Cl)cc1S(=O)(=O)NCc1cccnc1	i
SMILES	Algae TAG accum
O=C(Nc1cccc(Cl)c1)c1ccc([N+](=O)[O-])cc1Cl	i
COc1ccc(OCCCCN2CCCCC2)cc1	i
Cc1sc(N)nc1-c1c[nH]c2ccccc12	i
NC(=O)C1CCN(C(=O)CC2CCCCC2)CC1	i
Cc1cc(OCc2nc(-c3cccnc3)no2)cc(C)c1Br	i
COc1ccc(NC(=O)c2ccc(C(=O)c3ccccc3)cc2)cc1	i
COc1ccc(OC(C)C(=O)Nc2ccccc2[N+](=O)[O-])cc1 (stereo not given)	i
CCSc1ccc(C(=O)N2CCc3cc(Br)ccc32)cc1[N+](=O)[O-]	i
COc1ccc(Br)cc1CN1CCC(N2CCCCC2)CC1	i
NNC(=O)CNC(c1ccccc1)c1cc(Br)ccc1NC(=O)c1ccccc1 (stereo not given)	i
COc1ccc(Cl)cc1NC(=O)C1CCN(C(=O)Cc2ccccc2)CC1	i
O=[N+]([O-])c1ccc(CN2CCc3ccccc3C2)cc1	+
O=C(Nc1cccc([N+](=O)[O-])c1)c1ccccc1Cl	i
COc1cccc(NC2=C(N(C)C)C(=O)c3ccccc3C2=O)c1	+
Cc1ccc(OCCN2CCOCC2)c(Br)c1	i
COc1cc([N+](=O)[O-])ccc1NC(=O)c1ccccc1F	i
CN1CCC(N(C)Cc2coc3ccccc3c2=O)CC1	i
CC(=O)N1CCN(Cc2c(F)cccc2F)CC1	i
Cc1cc(Br)ccc1OCCN1CCOCC1	i
CCOc1ccc(NC(=O)Nc2nnc(/C=C/c3ccccc3)s2)cc1	i
COc1ccccc1N1CCN(C2CCN(Cc3cccc(Cl)c3)CC2)CC1	+
CCOc1ccc(N(C(C)C(=O)N2CCc3ccccc3C2)S(C)(=O)=O)cc1 (stereo not given)	i
CCOc1ccc(C(=O)NCCCN(C)C)cc1	i
CN1CCN(CCCOc2ccc(Br)cc2)CC1	+
O=C(CSc1nc2ccc([N+](=O)[O-])cc2s1)NCc1ccco1	i
SMILES	Algae TAG accum
c1ccc(CCN2CCN(c3ccccc3)CC2)cc1	+
NC(=O)CC1Nc2ccccc2NC1=O (stereo not given)	i
CN1CCN(CCOCCOc2ccccc2-c2ccccc2)CC1	i
COc1ccc(N2C(=O)CC(SCC(=O)Nc3cccc(Cl)c3)C2=O)cc1 (stereo not given)	i
Cc1nnc(SCCC(=O)Nc2ccccc2Br)s1	i
COc1ccc(CN2CCN(Cc3ccc4c(c3)OCO4)CC2)c(OC)c1	i
Cc1ccc(OCCCN2CCCCC2)c(C)c1	i
CCC1CCCCN1C(=O)c1ccc(Cl)cc1[N+](=O)[O-] (stereo not given)	+
COc1ccc(CNC2CCSC2)cc1 (stereo not given)	+
O=S(=O)(c1ccc(Cl)c(Cl)c1Cl)N1CCN(c2ccc(F)cc2)CC1	+
Cc1ccccc1Cn1c(=N)n(CC(O)c2ccc(Cl)c(Cl)c2)c2ccccc21 (stereo not given)	i
O=S(=O)(c1ccc(F)cc1)N1CCCN(S(=O)(=O)c2ccc(F)cc2)CC1	i
Cc1ccc(NC(=O)/C(=C\c2ccc3c(c2)OCO3)NC(=O)c2ccc(Br)o2)cc1	i
CCOc1ccc(C(C)NC(=O)CCc2ccccc2)cc1 (stereo not given)	i
Cc1c(Br)c([N+](=O)[O-])nn1CC(=O)Nc1ccc2c(c1)OCO2	i
N#CSCCCCOc1ccccc1F	i
